This is an account of results in PubChem BioAssay (NCI).

Common to all, as to test: NCI-60 one-dose screen, 48 h (100 = growth as untreated, 0 = no growth, -100 = all killed)
Holding throughout (conditions): 10 µM unless noted

The subject of assay [1] is DU-145 prostate.
Assay [2] concerns K-562 leukemia.
Assay [3] concerns MALME-3M melanoma.
The subject of assay [4] is MDA-MB-231 breast.
Assay [5] relates to RXF 393 renal.
Assay [6] relates to SF-268 CNS.
The subject of assay [7] is SF-295 CNS.
In assay [8] the test system is SF-539 CNS.
Assay [9] concerns UACC-257 melanoma.
Assay [10] deals with M14 melanoma.
The subject of assay [11] is HCT-15 colon.
Assay [12] deals with HT29 colon.
In assay [13] the test system is SNB-75 CNS.
The subject of assay [14] is SNB-19 CNS.
In assay [15] the test system is U251 CNS.
Assay [16] deals with PC-3 prostate.
Assay [17] relates to SK-MEL-5 melanoma.
For assay [18], the system named is UACC-62 melanoma.
Assay [19] deals with LOX IMVI melanoma.
Assay [20] concerns SK-MEL-28 melanoma.

About 83,000 compounds went through this panel and 20% of them were active in at least one assay; those are over-represented in the sample as a whole.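 Activity criterion: percent growth below 10, measured after cells in 96-well plates were exposed to a single compound concentration for 48 hours.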 Values without a mark were called inactive. Active and inactive are the calls of the source.

Consider `Nc1cccc2c(=S)c3ccccc3[nH]c12`, for which the growth in [1] was 113%; in assay [2], 91%; in assay [3], 102%; in [4] it was 68.3%; in assay [5], 95.1%; in [6] it was 92.5%. The growth in assay [7] was 97.3%; in assay [8] it was 96.9%; in assay [9] it was 99%; in assay [10], 102%; in assay [11] it was 95.4%; in [12], 117%. The growth was 94.6% in [13]; 89.8% in assay [14]; 104% in [15]; 82.5% in assay [16]; 91.4% in [17]; 87.6% in [18]. Further, the growth was 88.5% in assay [19] and 114% in assay [20].

Consider `COc1cc(CNCCCN2C(=O)c3ccc4c5c(ccc(c35)C2=O)C(=O)N(CCCNCc2cc(OC)c(OC)c(OC)c2)C4=O)cc(OC)c1OC`, for which the growth is -95.6% (active) in assay [1]; 7.69% (active) in [2]; -87.1% (active) in [3]; -17.5% (active) in assay [4]; -95.3% (active) in [5]; -31.8% (active) in assay [6]. In addition, the growth was -50.3% (active) in [7]; -86.9% (active) in [8]; -93% (active) in [9]; -89.8% (active) in assay [10]; -29.4% (active) in [11]; -47.6% (active) in assay [12]. For the same compound, the growth in assay [13] is -97.2% (active); in assay [14], -92.3% (active); in assay [15], -74.5% (active); in [16] it was -54.8% (active); in assay [17], -99.7% (active); in assay [18], -90.2% (active). Besides, the growth was -85.6% (active) in assay [19] and -91.7% (active) in [20].

Take `O=C(NCc1cccnc1)c1ccc([N+](=O)[O-])o1`: the growth is -67.6% (active) in [1]; 22.1% in assay [2]; -61% (active) in assay [3]; 107% in assay [4]; -9.05% (active) in assay [5]; 33% in [6]. The growth is 20.8% in assay [7]; -30.9% (active) in assay [8]; -7.66% (active) in assay [9]; -81.2% (active) in assay [10]; -68.1% (active) in assay [11]; -68.5% (active) in [12]. The growth is -3.32% (active) in assay [13]; 16.8% in [14]; 4.88% (active) in assay [15]; 24.5% in assay [16]; 4.47% (active) in assay [17]; -67.9% (active) in assay [18]. Further, the growth is -77.9% (active) in assay [19] and 17% in assay [20].

In the case of `Clc1cccc(Cl)c1Nc1ccc2nnc(-c3ccncc3)n2n1`, the growth in [1] is 111%; in [2], 57.1%; in [3] it was 98.2%; in assay [4] it was 114%; in assay [5], 109%; in assay [6] it was 107%. In addition, the growth was 96% in assay [7]; 95.7% in assay [8]; 97.8% in assay [9]; 99.1% in assay [10]; 90.9% in [11]; 106% in assay [12]. Besides, the growth was 99.4% in assay [13]; 101% in [14]; 103% in [15]; 101% in assay [16]; 100% in assay [17]; 106% in [18]. The values for the growth in [19] and in assay [20] were 93.2% and 105%, respectively.

As for `COc1ccc2c(c1)c(=O)oc1c(C)c(OCC(C)=O)ccc12`, the growth was 86.8% in [1]; 102% in [2]; 112% in assay [3]; 114% in assay [4]; 103% in assay [5]; 85.6% in [6]. Further, the growth is 93.9% in assay [7]; 94.3% in [8]; 96.2% in [9]; 112% in assay [10]; 86.7% in [11]; 103% in [12]. The growth in [13] is 108%; in [14] it was 101%; in assay [15] it was 90%; in assay [16], 83.3%; in assay [17], 103%; in assay [18] it was 64.3%. Besides, the growth in assay [19] was 94.7%; in assay [20], 106%.

As for `COc1cc2cc(Oc3ccc(NC(=O)Nc4ccc(Cl)c(C(F)(F)F)c4)cc3)c(C)nc2cc1OCCN1CCCCC1`, the growth in [1] was -85.2% (active); in [2], -48.1% (active); in [3], -78.4% (active); in assay [4], -87.2% (active); in [5], 44.2%; in assay [6], 3.42% (active). Further, the growth in assay [7] is 57.5%; in assay [8], -89.8% (active); in assay [9] it was -49.4% (active); in [10], -67.4% (active); in [11] it was -81.8% (active); in assay [12] it was -68% (active). For the same compound, the growth is -57.9% (active) in assay [13]; -51.7% (active) in [14]; -76.4% (active) in assay [15]; -55.3% (active) in assay [16]; -76.1% (active) in assay [17]; 72.6% in assay [18]. For the same compound, the growth is -97.1% (active) in assay [19] and -86% (active) in assay [20].

Consider `O=c1c2c(=NCCN3CCCC3)cc3c(=O)n(CCCN4CCOCC4)c(=O)c4c(-c5ccc(CN6CCCC6)cc5)cc(c(O)n1CCCN1CCOCC1)c2c4-3`, for which the growth was -26.7% (active) in [1]; -21.1% (active) in assay [2]; -70.1% (active) in [3]; -46.6% (active) in [4]; -79.4% (active) in [5]; -33.1% (active) in assay [6]. Moreover, the growth in assay [7] is -12.5% (active); in assay [8], -78.8% (active); in [9], -27.1% (active); in assay [10], -78.7% (active); in assay [11], -30% (active); in assay [12], -23.4% (active). For the same compound, the growth in assay [13] is -83.5% (active); in assay [14], -9.24% (active); in [15] it was -19.4% (active); in assay [16], -47.2% (active); in assay [17] it was -44.6% (active); in [18], -73.2% (active). The growth was -78.2% (active) in assay [19] and -67.8% (active) in [20].
